Compounds without any hit were thinned out: in the full panel of roughly 83,000, 20% have a hit.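 How to read the values: 0–100, growth inhibition (40 = 60% inhibited); 0, no net growth; -100 to 0, cell death (-40 = 40% of starting cells died; -100 = all dead).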 Active and inactive are the calls of the source. How the source made its calls: active means growth percent below 10; inactive means the rest.
How the values were obtained:
Assay in all cases: NCI-60 one-dose screen, 48 h (100 = growth as untreated, 0 = no growth, -100 = all killed)
SK-MEL-2 melanoma = conditions: 10 µM unless noted
EKVX NSCLC = conditions: 10 µM unless noted
SN12C renal = conditions: 10 µM unless noted
UO-31 renal = conditions: 10 µM unless noted
TK-10 renal = conditions: 10 µM unless noted
ACHN renal = conditions: 10 µM unless noted
CAKI-1 renal = conditions: 10 µM unless noted
A498 renal = conditions: 10 µM
HL-60(TB) leukemia = conditions: 10 µM unless noted
CCRF-CEM leukemia = conditions: 10 µM unless noted
MOLT-4 leukemia = conditions: 10 µM unless noted
SR leukemia = conditions: 10 µM unless noted
RPMI-8226 leukemia = conditions: 10 µM unless noted
OVCAR-8 ovarian = conditions: 10 µM unless noted
OVCAR-5 ovarian = conditions: 10 µM unless noted
OVCAR-4 ovarian = conditions: 10 µM unless noted
SK-OV-3 ovarian = conditions: 10 µM unless noted
IGROV1 ovarian = conditions: 10 µM unless noted
OVCAR-3 ovarian = conditions: 10 µM unless noted
HS 578T breast = conditions: 10 µM unless noted

Measured: growth

Clc1cccc(NCOOC2(OOCNc3cccc(Cl)c3)CCCCC2)c1
inactive: SK-MEL-2 melanoma 80.8% | EKVX NSCLC 55.1% | SN12C renal 91.9% | TK-10 renal 86.3% | ACHN renal 38.8% | CAKI-1 renal 12.3% | A498 renal 61% | HL-60(TB) leukemia 39.1% | CCRF-CEM leukemia 36.7% | MOLT-4 leukemia 72.4% | RPMI-8226 leukemia 53.1% | OVCAR-8 ovarian 30.3% | OVCAR-5 ovarian 82.5% | OVCAR-4 ovarian 107% | SK-OV-3 ovarian 94.7% | OVCAR-3 ovarian 79.7% | HS 578T breast 98.4%
active: UO-31 renal -73.7% | SR leukemia -41.4% | IGROV1 ovarian -33.2%

C/C(=C\c1ccn(-c2ccc(N)c(F)c2)n1)[C@@H]1C[C@@H]2O[C@]2(C)CCC[C@H](C)[C@H](O)[C@@H](C)C(=O)C(C)(C)[C@@H](O)CC(=O)O1
active: HL-60(TB) leukemia 5.44% | MOLT-4 leukemia 6.16% | SR leukemia 9.07% | RPMI-8226 leukemia 8.95% | OVCAR-3 ovarian 2.8% | HS 578T breast 2.63%
inactive: SK-MEL-2 melanoma 23.2% | EKVX NSCLC 42.2% | SN12C renal 35.7% | UO-31 renal 36.9% | TK-10 renal 44.6% | ACHN renal 44.6% | CAKI-1 renal 37.5% | A498 renal 13% | CCRF-CEM leukemia 12.1% | OVCAR-8 ovarian 24.7% | OVCAR-5 ovarian 19.4% | OVCAR-4 ovarian 52.2% | SK-OV-3 ovarian 50.7% | IGROV1 ovarian 34%

COc1ccc(Nc2ccnc3cc(Cl)ccc23)cc1CN(CCCl)CCCl
active: SK-MEL-2 melanoma -46.7% | EKVX NSCLC -15.3% | SN12C renal 2.25% | UO-31 renal -42.2% | TK-10 renal -37.5% | ACHN renal -33.7% | CAKI-1 renal -63.9% | A498 renal -47.5% | HL-60(TB) leukemia -22.3% | CCRF-CEM leukemia -6.67% | MOLT-4 leukemia -12.1% | SR leukemia -0.721% | RPMI-8226 leukemia -25.8% | OVCAR-8 ovarian -39.3% | OVCAR-5 ovarian -26.1% | OVCAR-4 ovarian -15.3% | SK-OV-3 ovarian 8.86% | IGROV1 ovarian -36% | OVCAR-3 ovarian -49.3% | HS 578T breast -27.6%

CC(=O)OC1CCC2(C)C(CCC3C2CC(=O)C2(C)C3CC(Sc3ccc(N(CCCl)CCCl)cc3)C2C(C)=O)C1 (centres undefined)
inactive: SK-MEL-2 melanoma 93.3% | EKVX NSCLC 115% | SN12C renal 87.3% | UO-31 renal 77.6% | TK-10 renal 92.6% | ACHN renal 72.3% | CAKI-1 renal 68% | A498 renal 103% | HL-60(TB) leukemia 79.3% | CCRF-CEM leukemia 63.1% | MOLT-4 leukemia 77.3% | SR leukemia 51.5% | RPMI-8226 leukemia 49% | OVCAR-8 ovarian 84.1% | OVCAR-5 ovarian 95.6% | OVCAR-4 ovarian 84.4% | SK-OV-3 ovarian 113% | IGROV1 ovarian 116% | OVCAR-3 ovarian 99.6% | HS 578T breast 110%

COC(=O)[C@@H](C)C[C@H](Cc1ccccc1)NC(=O)c1csc([C@@H](C[C@H](C(C)C)N(C)C(=O)[C@@H](NC(=O)C23CC(NC(C)=O)(C2)C3)C2CC2)OC(C)=O)n1
active: HL-60(TB) leukemia -17.2% | CCRF-CEM leukemia 9.99% | OVCAR-3 ovarian -7.77% | HS 578T breast 7.48%
inactive: SK-MEL-2 melanoma 49% | EKVX NSCLC 78.8% | SN12C renal 51.7% | UO-31 renal 95.4% | TK-10 renal 77.1% | ACHN renal 96.2% | CAKI-1 renal 95.3% | A498 renal 48.3% | MOLT-4 leukemia 57.4% | SR leukemia 29.1% | RPMI-8226 leukemia 12% | OVCAR-8 ovarian 69.1% | OVCAR-5 ovarian 103% | OVCAR-4 ovarian 77.7% | SK-OV-3 ovarian 78.9% | IGROV1 ovarian 49.4%

COc1cc(/C=N/C2=C(C#N)C(c3ccco3)c3c(c4cc(C)ccc4oc3=O)O2)cc(OC)c1OC (centres undefined)
inactive: SK-MEL-2 melanoma 94.1% | EKVX NSCLC 95.1% | SN12C renal 99.5% | UO-31 renal 67.9% | TK-10 renal 109% | ACHN renal 90.1% | CAKI-1 renal 85.8% | A498 renal 86.6% | HL-60(TB) leukemia 96.1% | CCRF-CEM leukemia 96.5% | MOLT-4 leukemia 106% | SR leukemia 74.8% | RPMI-8226 leukemia 101% | OVCAR-8 ovarian 101% | OVCAR-5 ovarian 105% | OVCAR-4 ovarian 97.6% | SK-OV-3 ovarian 92.6% | IGROV1 ovarian 83.1% | OVCAR-3 ovarian 91.4% | HS 578T breast 64.3%

O=C(CC1(O)C(=O)N(Cc2ccccc2)c2ccc(F)cc21)c1ccc(C(=O)NCC2CCC3(CC2)OOC2(CCCCC2)OO3)cc1 (centres undefined)
active: SK-MEL-2 melanoma -12.9% | EKVX NSCLC -68.5% | SN12C renal -59.5% | UO-31 renal -76.3% | TK-10 renal -93.6% | ACHN renal -80.7% | CAKI-1 renal -87.1% | A498 renal -88.5% | HL-60(TB) leukemia -57.5% | CCRF-CEM leukemia -36.9% | MOLT-4 leukemia -48.9% | SR leukemia -44.8% | RPMI-8226 leukemia -29.7% | OVCAR-8 ovarian -30.5% | OVCAR-5 ovarian 4.61% | OVCAR-4 ovarian -32.4% | IGROV1 ovarian -38.1% | OVCAR-3 ovarian -76.9%
inactive: SK-OV-3 ovarian 41.1%

CNC12C3C4C1C1C2C3C41C(=O)N[C@H](C(=O)N(C)[C@H](C[C@@H](OC(C)=O)c1nc(C(=O)N[C@@H](Cc2ccccc2)C[C@H](C)C(=O)OC)cs1)C(C)C)C1CC1 (some centres undefined)
inactive: SK-MEL-2 melanoma 25.4% | EKVX NSCLC 30.9% | SN12C renal 31.5% | UO-31 renal 36.3% | TK-10 renal 23.4% | ACHN renal 23.2% | CAKI-1 renal 87.9% | A498 renal 21.3% | OVCAR-8 ovarian 20.1% | OVCAR-5 ovarian 56.6% | OVCAR-4 ovarian 44.5% | SK-OV-3 ovarian 40.7% | IGROV1 ovarian 17% | HS 578T breast 32.3%
active: HL-60(TB) leukemia -34.9% | CCRF-CEM leukemia -1.11% | MOLT-4 leukemia -1.54% | SR leukemia -12.7% | RPMI-8226 leukemia -6.94% | OVCAR-3 ovarian -32.9%
